Only some compounds are listed: those with a hit (about 6.8% of all), similar ones and a draw of the others.
PMK inhibit – blocks S. pneumoniae phosphomevalonate kinase. AID 539. inhibition, % at 10 µM. 0.49% of 65,000 active. purified PMK, PK/LDH-coupled NADH absorbance 340 nm;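 active = top-ranked compounds by inhibition in the single 10 µM screen, taking a fixed number of the strongest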;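 note: 0% = full reaction with DMSO carrier and 100% = background rate without enzyme reaction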
Fluor 339 460 – intrinsic fluorescence of library compounds, ex339/em460 – biochemical, MLSMR library, data from DPM-DC assay, artefact control, profiling panel; compound autofluorescence, ex339/em460 nm, NADH buffer; active compounds read high; 1 = no-compound wells, NADH background; fluorescence fold increase at 10 µM; 5.5% of 65,000 active; AID 709;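 active = at 10 µM, mean starting fluorescence two-fold or more over control wells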;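 note: signal is the first read of a kinetic run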
Spn DPM-DC inh – blocks S. pneumoniae diphosphomevalonate decarboxylase; purified DPM-DC, PK/LDH coupled NADH fluorescence; 0.49% of 65,000 active; calls only at 10 µM;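 active = the 320 compounds with the highest percent inhibition in the single-dose primary screen, excluding strongly autofluorescent ones, cut at about 32% in these data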;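 note: kinetic rate of NADH fluorescence loss reporting ADP formed by the decarboxylase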
MK inhibit – S. pneumoniae mevalonate kinase inhibition; purified MK, PK/LDH-coupled NADH absorbance 340 nm; inhibition, % at 10 µM; 0.48% of 65,000 active;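 active = ranked among the strongest by inhibition in the single 10 µM screen, a fixed top-ranked set picked for dose follow-up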
NADH coupling – inhibition of NAD/NADH coupling enzymes, library profiling; coupled PK/LDH NADH assays, four targets; IC50, µM (titrated, usually from 10 µM), for inactives: at the highest dose inhibition; 0.02% of 65,000 active; AID 774;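 active = single-dose screening hits from any of four coupled enzyme assays that gave an IC50 when retested across doses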;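 note: the DPM-DC format reads NADH fluorescence rather than 340 nm absorbance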
Abs 340nm – compounds absorbing at 340 nm | compound absorbance at 340 nm, fold over control | fold change at 10 µM | 65,000 tested, under 10 active | AID 708;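 active = at 10 µM dose, initial 340 nm absorbance at least 2 fold that of control wells; inactive = change under 2 fold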;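 note: initial absorbance extrapolated from kinetic A340 decline of NADH oxidation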
Starred values were filed as active, the others as inactive.

COC(=O)c1cc(OC)c(OC)cc1NC(=O)c1ccoc1C was read as PMK inhibit 5, Fluor 339 460 3.3*, MK inhibit 3, NADH coupling 4% and Abs 340nm 1.1.
`CCN(CC)c1ccc(-c2nn3c(-c4ccccc4OC)nnc3s2)cc1` gave PMK inhibit 4, Fluor 339 460 3.6*, MK inhibit 3, NADH coupling 4% and Abs 340nm 1.1.
Screening CSc1nc(N)c(C#N)c(-c2ccc(Cl)cc2)c1C#N returned PMK inhibit 4, Fluor 339 460 1.2, Spn DPM-DC inh inactive, MK inhibit 1, NADH coupling 4% and Abs 340nm 1.
`Cc1cc2c(c(N)n1)c(=O)oc1ccccc12` gave PMK inhibit 5, Fluor 339 460 3.7*, MK inhibit 5, NADH coupling 5% and Abs 340nm 1.1.
`CCOC(=O)CCc1nc2ccccc2[nH]c1=O` gave PMK inhibit 12, Fluor 339 460 2.2*, Spn DPM-DC inh inactive, MK inhibit 5, NADH coupling 11% and Abs 340nm 1.1.
COc1ccc(C)cc1NC(=O)C1CC(=O)OC12CCCCC2 (stereo not given) was read as PMK inhibit 10, Fluor 339 460 1.1, Spn DPM-DC inh inactive, MK inhibit 8, NADH coupling 6% and Abs 340nm 1.
For CC(C)c1c(O)nc(SCC(=O)Nc2ccc3c(c2)CCC3)[nH]c1=O the results were PMK inhibit 1, Fluor 339 460 1.1, Spn DPM-DC inh inactive, MK inhibit 7, NADH coupling 3% and Abs 340nm 0.97.
For O=S(=O)(c1ccccc1)c1nc(-c2ccco2)oc1N1CCOCC1 the results were PMK inhibit 3, Fluor 339 460 1.1, Spn DPM-DC inh inactive, MK inhibit 9, NADH coupling 4% and Abs 340nm 1.
`COCCn1c(-c2ccc(-c3ccccc3Cl)o2)nc2c1c(=O)[nH]c(=O)n2CC(C)C` gave PMK inhibit 13, Fluor 339 460 2.1*, MK inhibit 12, NADH coupling 13% and Abs 340nm 1.1.
C=CCOc1cccc(C2/C(=C(/O)c3ccccc3)C(=O)C(=O)N2CCCN2CCOCC2)c1 (stereo not given) was read as PMK inhibit 11, Fluor 339 460 1.1, Spn DPM-DC inh inactive, MK inhibit 9, NADH coupling 7% and Abs 340nm 1.1.
`CCOc1ccc(Nc2cc(C)nc(N3CCOCC3)n2)cc1` gave PMK inhibit 10, Fluor 339 460 1, Spn DPM-DC inh inactive, MK inhibit 9, NADH coupling 7% and Abs 340nm 0.99.
Screening Brc1ccc(-c2nc3ccccc3s2)s1 returned PMK inhibit 8, Fluor 339 460 2.2*, Spn DPM-DC inh inactive, MK inhibit 0, NADH coupling 3% and Abs 340nm 1.1.
For Cc1onc(-c2ccccc2Cl)c1C(=O)Nc1cccc(-c2cn3cccnc3n2)c1 the results were PMK inhibit 10, Fluor 339 460 3.5*, MK inhibit 2, NADH coupling 3% and Abs 340nm 1.
Screening Cc1nc2ccc(NC(=O)NCc3ccco3)cc2s1 returned PMK inhibit 9, Fluor 339 460 1.1, Spn DPM-DC inh inactive, MK inhibit 5, NADH coupling 2% and Abs 340nm 0.99.
Cc1ccc2c(c1)C1CCCC3C1N2CC(=O)N3Cc1ccccc1 (stereo not given) was read as PMK inhibit 11, Fluor 339 460 1.1, Spn DPM-DC inh inactive, MK inhibit 0, NADH coupling 6% and Abs 340nm 0.97.
Screening NC(=O)c1ccsc1NC(=O)c1nc(-c2ccccc2)n(-c2ccccc2)n1 returned PMK inhibit 11, Fluor 339 460 1.5, Spn DPM-DC inh active, MK inhibit 4, NADH coupling 17% and Abs 340nm 1.
For Cn1c(-c2ccc(N)cc2)nc2ccccc21 the results were PMK inhibit 17, Fluor 339 460 3.9*, Spn DPM-DC inh active, MK inhibit 5, NADH coupling 18% and Abs 340nm 1.
`Cc1ccc2nc(-c3ccccn3)cc(C(=O)NC3CCN(C)CC3)c2c1` gave PMK inhibit 0, Fluor 339 460 3*, Spn DPM-DC inh inactive, MK inhibit 2, NADH coupling 7% and Abs 340nm 1.1.
For CC(=O)n1c2ccccc2c2c1c1ccccc1n2C the results were PMK inhibit 12, Fluor 339 460 2.1*, MK inhibit 2, NADH coupling 7% and Abs 340nm 1.1.
`CCOc1ncccc1C(=O)OCc1cc(=O)n2c(n1)sc1ccccc12` gave PMK inhibit 25*, Fluor 339 460 1.4, Spn DPM-DC inh inactive, MK inhibit 0, NADH coupling 8% and Abs 340nm 1.
For CCOc1cc(-c2cc(-c3ccc(N)cc3)nc(N)c2C#N)ccc1O the results were PMK inhibit 5, Fluor 339 460 3.6*, MK inhibit 12, NADH coupling 9% and Abs 340nm 1.1.
COc1cccc(NC(=O)c2oc3ccccc3c2NC(=O)c2ccc3c(c2)OCO3)c1 was read as PMK inhibit 3, Fluor 339 460 2.6*, Spn DPM-DC inh inactive, MK inhibit 0, NADH coupling 1% and Abs 340nm 1.1.
`CCOC(=O)c1ccc(Nc2cc(C)nc(N3CCOCC3)n2)cc1` gave PMK inhibit 5, Fluor 339 460 3*, Spn DPM-DC inh inactive, MK inhibit 7, NADH coupling 9% and Abs 340nm 1.1.
For N=c1c(C(=O)NCc2ccc3c(c2)OCO3)cc2c(=O)n3ccccc3nc2n1Cc1cccnc1 the results were PMK inhibit 1, Fluor 339 460 1.6, Spn DPM-DC inh inactive, MK inhibit 4, NADH coupling 2% and Abs 340nm 1.
For CCCCc1nc2ccccc2n2cc3c(=O)n(C)c(=O)n(C)c3c12 the results were PMK inhibit 0, Fluor 339 460 1.4, Spn DPM-DC inh inactive, MK inhibit 1, NADH coupling 2% and Abs 340nm 0.99.
For CCCCn1c2nc3ccccc3nc2c2c(=O)n(CCC)cnc21 the results were PMK inhibit 11, Fluor 339 460 3.9*, MK inhibit 7, NADH coupling 9% and Abs 340nm 1.1.
Oc1ccccc1-c1nnc(-c2ccc(C(F)(F)F)cc2)o1 was read as PMK inhibit 22, Fluor 339 460 2.5*, Spn DPM-DC inh inactive, MK inhibit 0, NADH coupling 17% and Abs 340nm 1.
CCCCn1c(SCC(=O)N2CCN(c3ccccc3)CC2)nc2ccsc2c1=O was read as PMK inhibit 6, Fluor 339 460 1.1, Spn DPM-DC inh inactive, MK inhibit 0, NADH coupling 2% and Abs 340nm 1.
For CC1(C)CC(=O)C=C(NC2CCS(=O)(=O)C2)C1 (stereo not given) the results were PMK inhibit 0, Fluor 339 460 1, Spn DPM-DC inh inactive, MK inhibit 10, NADH coupling 2% and Abs 340nm 0.98.

Screening data as filed in PubChem BioAssay.
